Several values for one entry are separate records, joined by “and”; a condition that tells them apart may be missing. Equal entries are not always repeated. Out of some 1,300 compounds screened, about 20 (2%) were called active. Rule as the data show it: active = inhibition above about 40%; inactive = the rest. A selection follows.
molecular target: Integrin alpha-4 (Homo sapiens) (UniProt P13612); experiment: retest of VLA-4 allosteric modulators, confirmation, cell-based, cherry-picked plates, U937, HUTS-21 LIBS antibody (AID 2813); settings: U937 cells, HUTS-21 LIBS mAb binding, flow cytometry; at 6.7 µM; hits give high values; LDV ligand present at threefold Kd;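 also: 0% = ligand without compound and 100% = no ligand background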
Sequence (P13612 whole entry, looked up): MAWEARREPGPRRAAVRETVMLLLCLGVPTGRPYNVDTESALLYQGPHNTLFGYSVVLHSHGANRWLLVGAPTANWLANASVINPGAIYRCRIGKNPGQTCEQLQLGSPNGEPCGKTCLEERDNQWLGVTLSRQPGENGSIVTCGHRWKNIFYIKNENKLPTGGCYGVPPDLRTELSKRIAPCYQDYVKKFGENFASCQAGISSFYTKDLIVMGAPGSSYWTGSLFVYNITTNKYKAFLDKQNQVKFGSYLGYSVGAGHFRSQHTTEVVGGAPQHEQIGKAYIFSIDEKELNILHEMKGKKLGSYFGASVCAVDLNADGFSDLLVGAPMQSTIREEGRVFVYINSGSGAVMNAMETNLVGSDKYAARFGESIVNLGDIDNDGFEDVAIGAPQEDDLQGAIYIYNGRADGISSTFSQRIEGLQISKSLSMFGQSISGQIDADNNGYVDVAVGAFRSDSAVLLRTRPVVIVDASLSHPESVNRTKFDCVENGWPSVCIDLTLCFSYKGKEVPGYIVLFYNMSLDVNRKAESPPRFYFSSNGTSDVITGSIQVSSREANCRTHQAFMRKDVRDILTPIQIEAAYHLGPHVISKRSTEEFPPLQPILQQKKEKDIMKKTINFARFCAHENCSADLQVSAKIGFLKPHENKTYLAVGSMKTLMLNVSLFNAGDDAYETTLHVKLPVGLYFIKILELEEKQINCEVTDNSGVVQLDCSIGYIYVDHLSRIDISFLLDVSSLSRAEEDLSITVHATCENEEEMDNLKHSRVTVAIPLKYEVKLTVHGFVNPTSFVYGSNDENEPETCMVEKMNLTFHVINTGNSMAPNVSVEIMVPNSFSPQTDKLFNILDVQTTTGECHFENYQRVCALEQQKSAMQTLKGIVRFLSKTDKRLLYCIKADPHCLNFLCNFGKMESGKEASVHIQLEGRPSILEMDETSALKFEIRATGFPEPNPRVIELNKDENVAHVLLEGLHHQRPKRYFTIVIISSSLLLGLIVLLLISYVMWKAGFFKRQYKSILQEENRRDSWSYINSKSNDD

inhibition, inactive:
COc1ccc(C(=O)N2CCC(C(=O)Nc3cccc(C)c3)CC2)cc1OC -6.72%, Cc1ccc(NC(=O)OCc2cncs2)cc1 11.7%, CC1(C)SC2C(NC(=O)COc3ccccc3)C(=O)N2C1C(=O)O (stereo not given) 4.42%, COC(=O)[C@]1(Cc2ccccc2)N[C@H](CN(C)S(=O)(=O)c2ccc(OC(F)(F)F)cc2)[C@@H]2C(=O)N(Cc3ccccc3)C(=O)[C@@H]21 -5.51%, CSc1nc(-c2ccco2)nn1C(=O)CCc1ccccc1 9.03%, Cc1cccc(NS(=O)(=O)c2ccc(C)c(C(N)=O)c2)c1 0.43%, CC1(C(=O)NCCc2c[nH]c3ccccc23)C=CC2(CCCCC2)N1C(=O)c1ccccc1 (stereo not given) 5.58%, CCCOc1ccc(N2C(=O)CC(N(CCc3ccc(S(N)(=O)=O)cc3)C(C)=O)C2=O)cc1 (stereo not given) -1.15%, CC(=O)NC12CC3CC(C1)CC(C(=O)N1CCN(S(=O)(=O)c4cccs4)CC1)(C3)C2 -0.75%, Cc1nn(CC(=O)Nc2ccc(C#N)cc2)c(C)c1[N+](=O)[O-] -11.4%, Nc1ccc(Cl)c(S(=O)(=O)Nc2ccccc2Cl)c1 -5.79%, O=C1Cc2cc(S(=O)(=O)Nc3cccc(F)c3)ccc2N1 -8.24%, CC(OC(=O)c1c(F)cccc1F)C(=O)NCCC1=CCCCC1 (stereo not given) 1.98%, O=C(Nc1cccc(S(=O)(=O)Nc2ccc(Cl)cc2)c1)c1ccc2c(c1)OCCO2 -8.53%, Cc1cc(C)n(CC(O)CN(c2ccccc2)S(=O)(=O)c2ccc3ccccc3c2)n1 (stereo not given) 11.9%, CC/C(O)=C1\C(=O)CC(C)(C)CC1=NCCc1nc2ccccc2[nH]1 -5.52%, CC(=O)c1cccc(NC(=O)C2CCN(C(=O)c3ccccc3Cl)CC2)c1 5.38%, COC(=O)c1c(NC(=O)c2c(Cl)cnn2C)sc(C)c1C -13.4%, CCn1c(SCC(=O)Nc2nc(C)cs2)nnc1C(C)NC(=O)c1ccccc1 (stereo not given) 0.62% and 0%, Cc1ccc(S(=O)(=O)N2[C@@H](c3ccc(Br)cc3)C(C(=O)O)=C[C@H]2CC2CCCC2)cc1 4.02%, Cc1cc(C)cc(C(=O)NCC(=O)OCC(=O)N2CCCCC2)c1 13.7%, Cc1ccnc(NC(=O)c2ccco2)n1 -3.54%, S=C(Nc1cccnc1)Nc1ccccn1 -4.45%, COc1cccc(-c2cccc(NC(=O)C3CCN(C4CCC4)CC3)c2)c1 3.49%, COc1cccc(N2CCN(C3CC(=O)N(c4ccc(Cl)cc4)C3=O)CC2)c1 (stereo not given) 3.08%, CCOC(=O)N1CCN(S(=O)(=O)c2ccc3c(c2)C(C)C(=O)N3)CC1 (stereo not given) 0.62%, CCOC(=O)C1CCCN(S(=O)(=O)c2ccc3c(c2)C(C)(C)C(=O)N3C)C1 (stereo not given) 0.62%, CC(=O)c1ccc(N2CCN(S(=O)(=O)c3ccc4c(c3)CC(=O)N4C)CC2)cc1 -9.51%, O=C(CN1CCC(NC(=O)Nc2ccccc2)CC1)Nc1cccc([N+](=O)[O-])c1 1.64%, Cc1cnc(NC(=O)C2CCCC2)s1 -4.15%, Cc1ccc(S(=O)(=O)N2[C@@H](c3cccc4ccccc34)C(C(=O)O)=C[C@H]2C(C)(C)C)cc1 1.98%, CCCN(CC1COc2ccccc2O1)C(=S)Nc1ccc(C)cc1 (stereo not given) -14.3%, COCCNC(=O)Cn1cc2c(n1)CCCCC2 3.34%, CC(C)(C)NC(=O)NC(=O)COC(=O)Cn1c(C(F)(F)F)nc2ccccc21 -13.5%, COc1ccccc1NC(=O)c1cc(Cl)nnc1Cl 0%, COC(=O)N/N=C/c1c[n+]([O-])c2ccccc2[n+]1[O-] 1.64%, COc1cccc(-c2sc3ccc(OC)cc3c2-c2ccc(OCCN3CCCCC3)cc2)c1 3.49%, CCc1ccc2c(c1)C1(NN=C(c3ccccc3)S1)C(=O)N2 (stereo not given) 2.06%, Cc1cc(C(=O)OCC(=O)Nc2ccc(F)c(F)c2)c(C)o1 0%, CCNC(=S)NNC(=O)Cc1ccccc1 -5.51%, CCOC(=O)C1(S(=O)(=O)c2ccccc2)CCN(Cc2ccccc2)CC1 1.76%, COCCOC(=O)C1=C(C)Nc2nc(C)nn2C1c1ccccc1 (stereo not given) 3.82%, CCCOc1ccccc1C1CC(=O)Nc2cc3c(cc21)OCO3 (stereo not given) 37.9%, Cc1cc(C(=O)OCC(=O)NCc2ccco2)c(C)n1-c1ccccc1 24.9%, CCc1nnc(NC(=O)[C@@H](NC(=O)c2cccc(C)c2)C(C)C)s1 3.73%, O=C(Nn1c(-c2ccccc2)nc2ccccc2c1=O)c1ccc([N+](=O)[O-])cc1 -13.4%, CC(C)N(Cc1ccccc1)C(=S)Nc1ccc(OC(F)F)cc1 -7.72%, Cc1cnc(NC(=O)CSc2nnc(C)s2)s1 -0.75%, CCOc1ccc(N(CC(=O)Nc2ccccc2F)S(=O)(=O)c2c(C)[nH]c(=O)[nH]c2=O)cc1 5.58%, COc1ccccc1C1CC(=O)n2c(nc(-c3ccccc3)c2-c2ccccc2)S1 (stereo not given) -0.36%, COc1ccc(-c2sc3ccccc3c2-c2ccc(OCCN3CCOCC3)cc2)cc1 7.43%, CCOC(=O)C1(S(=O)(=O)c2ccc(Cl)cc2)CCN(Cc2ccccc2)CC1 5.07%, CC(=O)c1ccc(NC(=O)Cn2c(=O)oc3ccccc32)cc1 2.42%, CCOC(=O)c1ccc(N2C(=O)CC(N3CC(C)OC(C)C3)C2=O)cc1 (stereo not given) 5.58% and 0%, Cc1cc(C)cc(OCC(=O)NCc2cc(C)nc3ccccc23)c1 -0.36%, NC(=O)Cn1c(=O)oc2ccccc21 -9.51%, Cc1c(CN2CCC(CO)(CCOc3ccccc3)CC2)[nH]c2ccc(Cl)cc12 22.3%, CCC(C)(C)NC(=O)c1cc([N+](=O)[O-])ccc1N1CCCCC1 -9.35%, O=C(CN1CCN(c2ncccn2)CC1)Nc1ccccc1C(F)(F)F 4.55%, Cc1ccccc1OCCC(=O)OCC(=O)NC(C)c1ccccc1 (stereo not given) 9.45%, CC(=O)N1CCc2cc(S(=O)(=O)Nc3ccccc3N3CCN(C)CC3)ccc21 1.98%, Cc1nn(Cc2ccc(Cl)c(Cl)c2)c(C)c1NC(=O)c1cc(C2CC2)on1 -4.2%, COc1ccc2sc(-c3ccccc3OC)c(-c3ccc(OCCN4CCCC4)cc3)c2c1 -4.83%, O=C(Cn1c(NCCO)nc2ccccc21)c1ccc(Cl)cc1Cl 8.37%, Cc1ccc(/C=C/C(=O)OCC(=O)NCc2ccc(Cl)cc2)o1 -0.23%
